From PubChem
Only some compounds are listed: those with a hit (about 7.5% of all), similar ones and a draw of the others.
Rab9 promoter act: activators of Rab9 promoter; Huh7 Rab9 promoter-luciferase reporter, luminescence, 24 h; Potency, µM (titrated, usually from 9.22 µM), without a hit: top-dose activation, negative = inhibition, hits mostly activators; 2.8% of 320,000 active; AID 485297; further: % of control where 0% means no effect; nearly all actives have a fitted effect of over 60% in size
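Rab9 promoter-driven luciferase in stably transfected Huh7 cells; 1500 cells/well rested 2 h, exposed to compound in DMSO for 24 h at 37 °C, 5% CO2. Luminescence read 10 min after adding luciferase reagent at ambient temperature.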
FLuc counter: firefly luciferase modulation, counter-screen for miR-21 project | AID 588342 | Potency, µM (top dose mostly 57.5 µM), inactives show at the highest dose activity change, negative = inhibition, actives largely listed as inhibitors | purified FLuc, Km substrates, luminescence inhibition | P08659 | 6.9% of 360,000 active;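 further: plate controls were vehicle for no effect and reference inhibitor for full effect; nearly all actives have a fitted effect of over 55% in size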
Target sequence (P08659 whole entry, looked up): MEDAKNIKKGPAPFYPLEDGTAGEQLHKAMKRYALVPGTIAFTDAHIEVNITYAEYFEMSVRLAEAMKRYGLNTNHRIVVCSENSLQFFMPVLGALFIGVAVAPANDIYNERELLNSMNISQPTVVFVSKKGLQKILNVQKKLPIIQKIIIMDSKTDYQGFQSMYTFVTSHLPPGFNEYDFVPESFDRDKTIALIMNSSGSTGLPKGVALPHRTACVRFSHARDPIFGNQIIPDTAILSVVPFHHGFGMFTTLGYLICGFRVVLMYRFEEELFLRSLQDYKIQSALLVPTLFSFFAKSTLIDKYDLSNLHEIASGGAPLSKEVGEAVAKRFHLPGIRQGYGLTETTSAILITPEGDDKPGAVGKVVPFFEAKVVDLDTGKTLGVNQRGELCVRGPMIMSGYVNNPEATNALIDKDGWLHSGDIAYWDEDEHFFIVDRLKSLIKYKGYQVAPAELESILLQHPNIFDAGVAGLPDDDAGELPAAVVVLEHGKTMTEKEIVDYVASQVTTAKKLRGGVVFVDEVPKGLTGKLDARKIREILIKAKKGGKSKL
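Purified P. pyralis luciferase (10nM final) with 10uM D-luciferin and 10uM ATP (Km levels) in 50mM Tris acetate pH 7.5, 10mM Mg acetate, 0.01% Tween-20, 0.05% BSA; qHTS 6-point titration, ~60 µM downward; luminescence read.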
ELG1 genotox: inducers of genotoxicity in HEK293T ELG1-luciferase cells. HEK293T ELG1-luciferase reporter, luminescence, 16 h. Potency, µM (top dose mostly 46 µM), for the others: at the highest dose activity change, positive = activation, hits mostly activators. AID 504466. 1.3% of 330,000 active; further: % of control where 0% means no effect; nearly all actives have a fitted effect of over 60% in size
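Step 1: seed 2,000 HEK293T ELG1-luciferase cells per well. Step 2: add compound or DMSO, incubate 16 hr at 37 °C. Step 3: ONE-Glo, 30 min at room temperature, read luminescence.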
SMN2 splice up: SMN2 splice variant enhancement; 2.8% of 210,000 active; Potency, µM (top dose mostly 46.1 µM), for the others: at the highest dose activity change, positive = activation, actives largely listed as activators; HEK293 SMN2-luciferase splicing reporter, luminescence, 30-36 h; further: % of control where 0% means no effect; nearly all actives have a fitted effect of over 55% in size
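HEK293 cells carry an SMN2 minigene-luciferase reporter in which exon 7 inclusion puts luciferase in frame. Cells were seeded at 2000 cells/well, attached for 10-12 hours, then exposed to compounds for 30-36 hours at 37C before ONE-Glo luminescence.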
NPC1 promoter act: activates the NPC1 promoter; Huh7 NPC1 promoter luciferase reporter, 24 h; Potency, µM (highest dose often 9.22 µM), for the others: at the top dose activation, most hits filed as activators; 2.4% of 320,000 active; AID 485313; further: % of control where 0% means no effect; nearly all actives have a fitted effect of over 60% in size
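Cells: Huh7 expressing luciferase under the NPC1 promoter, 1500/well. Seeded 2 h, compound added, incubated 24 h at 37 °C. Luciferase reagent, 10 min ambient, then luminescence.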
Luc counter: Kinase-Glo luciferase inhibition (counter-screen). Kinase-Glo luciferase, ATP luminescence, 8 min. Potency, µM (top dose mostly 38.3 µM), for the others: at the top dose activity change, negative = inhibition, most hits filed as inhibitors. 0.28% of 200,000 active; further: on the % scale 0 is the no-effect control and ±100 the full control effect; nearly all actives have a fitted effect of over 60% in size
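Compounds were added to a substrate mix at pH 7.2 (50 mM imidazole, 10 uM ATP, within the enzyme's linear range), followed by Kinase-Glo detection reagent; luminescence was measured after 8 minutes at ambient temperature.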
Numbers without * were called inactive; ? = inconclusive; nt = not tested or not shown; ! = a repeat was not active; [ ] = dose if it differs, or a comment. The call rests on the fitted dose curve; in most records, active means well fitted curve in the direction sought with a large enough effect; inconclusive means small, poorly fitted or top-dose-only effect, or another doubt; inactive means no such curve, though single readings can be large; an effect the other way counts as inactive or inconclusive. Potency means the concentration at half of the fitted maximal effect.

SMILES	Rab9 promoter act	FLuc counter	ELG1 genotox	SMN2 splice up	NPC1 promoter act	Luc counter
CCn1c(-c2cc(-c3ccc(OC(C)C)cc3)nc3ccccc23)n[nH]c1=S	?	0.601µM*	1.7%	23.4%	?	-3.2%
COc1cc(NC(=O)c2ccccc2)cc(OC)c1	?	19µM*	?	?	6.31µM*	-17.6%
NNC(=O)c1cc(-c2ccc(O)cc2)nc2ccc(Br)cc12	-2.9%	?	6.9%	nt	1.8%	nt
COc1ccccc1OCCn1c(SCC(=O)O)nc2ccccc21	5.6%	1.8%	1.1%	nt	-1.6%	nt
CCSc1nnc(NC(=O)c2cccnc2Cl)s1	11.2%	?	?	17.8µM*	17.8%	-0.8%
COc1ccc(Cc2nc3c4cnn(-c5ccccc5F)c4ncn3n2)cc1	nt	?	nt	3.1%	nt	nt
Cn1c(N)c(-c2ccccc2)c2ccc([N+](=O)[O-])cc2c1=O	1.1%	2.2%	-17.0%	nt	-1.0%	nt
COC(=O)c1ccc(/C=N/NC(=O)c2ccccc2Cl)cc1	18.5%	?	9.3%	20.8%	14.0%	-0.6%
CCc1ccc(C(=O)NNC(=O)c2cccc(N3C(=O)CCC3=O)c2)cc1	-2.4%	10.7µM*	4.3%	nt	-2.4%	nt
O=C1CC(c2nc(-c3cccc(Cl)c3)no2)CN1c1ccc2c(c1)OCCO2 (stereo not drawn)	nt	-1.0%	nt	nt	nt	nt
COCCn1c(C)cc(C(=O)CSc2nc3ccccc3o2)c1C	0.355µM*	1.35µM*	?	7.94µM*	0.631µM*	-2.8%
COc1ccccc1OCC(=O)Nc1ccc(-c2nnc(-c3ccco3)o2)cc1	21.2%	0.7%	3.8%	5.62µM*	10.3%	-4.1%
COc1cccc(C(=O)CSc2nnnn2C)c1	7.3%	-10.3%	2.4%	-0.7%	2.1%	14.1%
Fc1ccccc1CSc1ccc(-c2ccco2)nn1	1.58µM*	6.01µM*	?	17.8µM*	2.24µM*	-3.2%
CCn1nc(C)c(CN2CCC(n3nccc3NC(=O)Cc3ccccc3)CC2)c1C	3.2%	0.3%	4.2%	nt	2.7%	nt
COc1ccccc1Nc1nc2ccccc2[nH]1	?	9.53µM*	11.1%	6.5%	?	-6.8%
Clc1cccc(CSc2ccc(-c3ccco3)nn2)c1	27.0%	21.3µM*	8.5%	25.7%	11.7%	-2.9%
COc1ccccc1CNC(=O)C1CCN(S(=O)(=O)Cc2ccccc2)CC1	nt	0.5%	nt	nt	nt	nt
CCc1cc2c(=O)c(-c3nc(C)cs3)coc2cc1OC(C)C(=O)NCCO (stereo not drawn)	1.3%	10.7µM*	-6.4%	-5.6%	0.4%	-2.4%
COc1cc(OC)c(C(=O)OCC(=O)N2CCOCC2)cc1OC	4.1%	3.4%	9.9%	nt	-0.6%	nt
Cc1cc(NC(=O)c2sc(Nc3ccc(F)cc3)nc2N)no1	25.4%	-14.2%	4.8%	24.2%	17.6%	0.5%
Cc1c(C)n(CCc2ccccc2)c2ncnc(NN)c12	-14.5%	-14.8%	-3.0%	nt	-26.2%	nt
O=c1sc2ccccc2n1CCOc1ccccc1	?	13.5µM*	20.6µM*	?	?	-10.4%
Cc1cc(CN2CCCC(C(=O)Nc3ccc(-c4nc5ccccc5[nH]4)cc3)C2)n[nH]1 (stereo not drawn)	?	15.1µM*	19.0%	nt	?	nt
O=C(/C=C/c1cccc([N+](=O)[O-])c1)Nc1cc(C(=O)O)cc(C(=O)O)c1	1.6%	-17.9%	-9.0%	-45.3%	-9.5%	6.0%
SMILES	Rab9 promoter act	FLuc counter	ELG1 genotox	SMN2 splice up	NPC1 promoter act	Luc counter
Cc1noc(C)c1NC(=O)N(C)C[C@H]1Oc2ccc(NC(=O)NC3CCCCC3)cc2C(=O)N([C@H](C)CO)C[C@@H]1C	nt	nt	-2.0%	nt	nt	nt
Cc1ccc(-n2ncc3c(N4CCCCCC4)ncnc32)cc1	nt	0.12µM*	nt	nt	nt	nt
CCCC(=O)Nc1nnc(S(=O)(=O)N2CCCC2)s1	-1.0%	-1.0%	-1.4%	nt	-8.6%	nt
CN(C)c1ccc(/C=C(/NC(=O)c2ccccc2)C(=O)N2CCCC2)cc1	-1.1%	16.9µM*	-1.6%	nt	-0.4%	nt
COCCn1c(N)c(N(Cc2ccccc2)C(=O)COc2ccccc2F)c(=O)[nH]c1=O	-2.0%	1.4%	3.9%	nt	-3.5%	nt
COC(=O)c1cccc(NC(=O)C(C)(C)C)c1	-2.3%	-5.5%	2.1%	nt	-0.6%	nt
Nc1ccc(NC(=O)NC2CCCCC2)cc1	?	?	?	nt	24.0%	-2.2%
O=C(Cc1ccc(Cl)c(Cl)c1)N/N=C/c1cccnc1	-2.3%	0.2%	-0.7%	nt	0.0%	nt
O=C(NC(Cc1c[nH]c2ccccc12)C(=O)N/N=C/c1cccnc1)c1cccs1 (stereo not drawn)	9.1%	-0.5%	-7.5%	25.1µM*	2.2%	-0.5%
CCc1ccc(OCC(=O)Nc2cccc3nsnc23)cc1	-6.5%	16.9µM*	3.0%	-2.8%	-2.4%	-1.5%
NCCC[C@@H](CC(=O)N[C@@H]1CCNC[C@H]1C(=O)N[C@H](CC(=O)N[C@@H](CCC(=O)O)CC(=O)O)Cc1ccccc1)NC(=O)C[C@H](Cc1ccccc1)NC(=O)[C@@H]1CCCC[C@H]1N	nt	nt	nt	-3.0%	nt	0.3%
COc1ccc2nc(N/C(N)=N/C(=S)Nc3c(C)cccc3C)nc(C)c2c1	-6.1%	-8.5%	-3.2%	-6.3%	-13.5%	-3.6%
COc1cc(NC(=S)Nc2ccccn2)cc(OC)c1	-0.9%	9.53µM*	2.8%	9.2%	13.2%	3.0%
O=C(CN1C(=O)COc2ccccc21)NCCCN1CCCCC1	2.8%	0.3%	-0.9%	nt	-0.5%	nt
CCOc1ccccc1NC(=O)c1cc2c(=O)n(Cc3cccnc3)ccc2nc1C	nt	2.0%	nt	nt	nt	nt
O=C(N/N=C/c1ccc(Cl)cc1)c1n[nH]c2c1CCCC2	18.0%	?	8.2µM*	nt	?	nt
O=C(Cc1cccs1)N=Nc1c(O)[nH]c2ccccc12	24.9%	?	9.6%	nt	10.3%	nt
CCc1cc2c(=O)oc(-c3ccc(Br)cc3)nc2s1	17.8%	6.01µM*	-0.8%	nt	13.6%	nt
CNC(=O)Nc1ccc2nc(C)oc2c1	-9.2%	2.7%	-0.3%	nt	-7.3%	nt
N#Cc1ccccc1NC(=O)Nc1cccc(Cl)c1	nt	?	nt	-8.7%	nt	-8.8%
O=C(Nc1cccc(C(F)(F)F)c1)C1CCCN(c2ncccn2)C1 (stereo not drawn)	0.5%	1.2%	-5.0%	-24.8%	-4.6%	-0.6%
N#Cc1ccc(CS(=O)(=O)c2nnnn2C2CCCCC2)cc1	nt	nt	nt	5.2%	nt	-2.9%
COc1ccc(C(=O)Nc2cccc(C(C)=O)c2)c(OC)c1OC	22.7%	12µM*	?	-3.2%	19.5%	-2.0%
COc1ccc(OCC(=O)NCCCCCCNC(=O)COc2ccc(OC)cc2)cc1	-9.4%	2.4%	-1.7%	nt	-1.1%	nt
CN1C(=O)/C(=C/c2ccc(C(F)(F)F)cc2)Sc2ccc(C(=O)N3CCN(c4ccccn4)CC3)cc21	-6.3%	8.49µM*	-12.3%	nt	-6.4%	nt
Cc1ccc(C(=O)Nc2nnc(S(=O)(=O)N3CCCCCC3)s2)cc1	0.1%	9.53µM*!	15.5%	nt	-3.4%	nt
CS(=O)(=O)c1ccc2sc(NC(=O)c3cc4ccccc4o3)nc2c1	?	2.69µM*	1.8%	nt	?	nt
